# Assay outcomes as filed in PubChem.
# Sm TGR block: blocks Schistosoma mansoni thioredoxin glutathione reductase; purified TGR, DTNB reduction, TNB absorbance 405 nm; Potency, µM (titrated, usually from 114 µM), without a hit: at the top dose activity change, negative = inhibition, most hits filed as inhibitors; 3% of 360,000 active; AID 485364; active = well fitted inhibition curve with a large enough effect; also: % is scaled to controls: 0 for no effect and ±100 for the full control effect; nearly all actives have a fitted effect of over 60% in size
#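 First, TGR (20 nM dispensed) and NADPH were mixed with compound. Second, a 15 min room-temperature incubation followed. Third, further NADPH and then DTNB were added to start the reaction. Finally, TNB absorbance was monitored kinetically.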
# SARS PLpro yeast: SARS-CoV PLP inhibition in yeast; S. cerevisiae expressing SARS-CoV PLpro, growth rescue; Potency, µM (titrated, usually from 32.9 µM), for the others: at the highest dose activity, positive = growth rescue, usual class: activators; 0.19% of 330,000 active; calls by dose curve; also: 0% is about no effect; nearly all actives have a fitted effect of over 55% in size
# Starred values were filed as active, the others as inactive; u = inconclusive; x = no result shown. This is a sample that favours compounds with a hit; in the whole collection about 3% have one here. Potency is read from the fitted curve at half-maximal effect.
SMILES,Sm TGR block,SARS PLpro yeast
CCCOc1ccc(NC(=O)CC2C(=O)N(c3ccccc3)C(=O)N2CCC(C)C)cc1 (centres undefined),-7.1%,x
Cc1cccc(N(C)C(=O)CCS(=O)(=O)c2ccc3c(c2)oc(=O)n3C)c1,39.8µM*,x
Cc1ccccc1CNC(=O)Cn1ccc2cc(S(=O)(=O)N3CCCCC3)ccc21,-8.7%,x
CNC(=S)N(Cc1ccco1)Cc1cc2cc(OC)ccc2[nH]c1=O,7.0%,0.4%
Cc1ccc(S(=O)(=O)N/N=C/c2ccc(O)cc2O)cc1[N+](=O)[O-],-5.2%,0.7%
Cn1c2cc(Br)sc2c2cnn(Cc3c(F)cccc3F)c(=O)c21,25.3%,-6.1%
CS(=O)(=O)O/N=C1\CCCCC1c1ccc([N+](=O)[O-])cc1[N+](=O)[O-] (centres undefined),-32.1%,3.6%
CCC(C)NC(=O)c1c(C)oc2nc(C)nc(N3CCOCC3)c12 (centres undefined),9.6%,x
CN(C)[C@@H]1C(=O)C(C(=O)NCN2CCCC2)=C(O)[C@@]2(O)C(=O)C3=C(O)c4c(O)cccc4[C@@](C)(O)C3CC12 (some centres undefined),7.94µM*,u
COc1nc(Oc2ccc(C(=O)OCC(N)=O)cc2)nc(N(C)C)n1,0.0%,-5.8%
Cc1ccc(C)c(NC(=O)CN(C)C(=O)/C=C/c2ccco2)c1,-22.2%,-0.4%
CCn1c(=O)cc(OCC(=O)NCc2ccccc2Cl)c2ccccc21,1.4%,x
CCN(CC)S(=O)(=O)c1ccc2c(c1)N(CC(=O)NCCc1ccc(OC)c(OC)c1)C(=O)CO2,4.9%,x
N#CC(C#N)=C1c2cc(S(N)(=O)=O)ccc2-c2ccc(S(N)(=O)=O)cc21,4.47µM*,-1.3%
CCCCn1c(C)c(C(=O)OCC)c2c(CN3CCCC3)c(O)ccc21,3.5%,1.9%
CCCCCOc1ccc(C)cc1CN(CCCl)CCCl,11.2µM*,-1.2%
Cc1oc(-c2ccccc2)nc1CS(=O)CC(=O)NC1CCCCCC1 (centres undefined),7.08µM*,1.0%
CC(=O)NC(Cc1ccc(N(CCCl)CCCl)cc1)C(=O)O (centres undefined),u,26.4%
O=C(COC(=O)C1CC(=O)N(Cc2ccco2)C1)Nc1ccc(F)cc1F (centres undefined),x,2.0%
CN(C)CC/C=C1/c2ccccc2Sc2ccc(Cl)cc21,-6.0%,5.3%
COCCCNC(=O)CCc1nnc(Cc2ccc(-c3ccccc3)cc2)o1,-12.4%,-0.1%
CCc1cnc2c(c1SCC(=O)NCc1ccccc1)c(=O)n(C)c(=O)n2C,1.3%,x
CN1CCN(C(=O)c2ccc3c(c2)N(Cc2ccc(Cl)cc2)C(=O)c2ccccc2S3(=O)=O)CC1,-0.8%,x
COc1cccc(CNc2ccccn2)c1O,28.2µM*,-5.6%
Cn1c(-c2ccccc2)c(C(=O)CC#N)c2ccccc21,9.8%,-2.6%
SMILES,Sm TGR block,SARS PLpro yeast
CCOc1ccccc1C(=O)N1CCc2cc(OC)c(OC)cc2C1COc1ccc2c(C)cc(=O)oc2c1 (centres undefined),-2.2%,x
COC(=O)c1ccc(N2C(=O)CC(N3CCC(O)(c4ccc(Br)cc4)CC3)C2=O)cc1 (centres undefined),44.7µM*,-54.9%
C=CCc1cc(C)ccc1OCCCC(C(=O)OCC)C(=O)OCC,2.1%,-5.7%
Cc1ccc(Cn2c(C(=O)NCCCN3CCOCC3)cc3sccc32)cc1,-16.1%,-1.3%
CCc1ccc(CN(Cc2ccco2)C(=O)COc2ccccc2Cl)cc1,-9.9%,x
O=C(O)c1ccc(-n2nc(C(F)(F)F)cc2-c2cccs2)cc1,0.4%,-2.0%
O=[N+]([O-])c1ccc(S(=O)(=O)Nc2nnc(C(F)(F)F)s2)cc1,14.1µM*,-1.4%
O=C1C=CC(=O)N1c1cccc(-c2ccccc2)c1,0.708µM*,-6.6%
O=C(O)CCc1ccc(-c2cccs2)n1NC(=O)c1ccc(O)cc1,-35.8%,0.7%
Cc1ccc(N2C(=O)C3ON(c4ccccc4)C(c4ccncc4)C3C2=O)c(C)c1 (centres undefined),50.1µM*,-5.3%
COCCNC(=O)CCC1CCN(C/C=C/c2ccccc2OC)CC1,5.4%,6.1%
O=C(NCc1ccco1)C12CC3CC(C1)CC(C(=O)NCc1ccco1)(C3)C2,39.8µM*,2.1%
CCOc1ccc(-c2nc(S(=O)(=O)c3ccccc3)c(N3CCOCC3)o2)cc1,x,-1.0%
CC(=O)NC(c1ccco1)c1cc(Cl)c2cccnc2c1O (centres undefined),-20.5%,-0.1%
COc1ccccc1CNC(=O)/C=C/c1ccc(Br)o1,2.24µM*,-1.5%
CS(=O)(=O)Nc1cccc(C2=NN(S(=O)(=O)c3ccccc3)C(c3ccco3)C2)c1 (centres undefined),20µM*,1.7%
O=C(NC(=S)Nc1ccc2c(c1)OCCO2)c1ccccc1,8.91µM*,-20.8%
CN(C)CC/C=C1\c2ccccc2COc2ccccc21,14.1µM*,-25.7%
CCCCOc1ccc(C(C)NC(=O)c2cccc(Nc3nc4ccccc4n4nnnc34)c2)cc1 (centres undefined),-0.9%,x
O=S(=O)(c1ccc(Cl)cc1)c1nc(-c2cccs2)oc1N1CCCCC1,-33.3%,x
COc1cc(C(=O)Nc2nonc2-c2ccc(C)c(C)c2)cc(OC)c1OC,2.6%,x
O=C(CNC(=O)c1ccc(Cl)cc1)OCc1cc(=O)n2ccsc2n1,35.5µM*,x
COc1ccc(CCNC(=O)CSc2ccc3ccccc3c2)cc1OC,-16.6%,-1.3%
O=C(Oc1oc(-c2ccco2)nc1C=Nc1ccccc1)c1ccco1,1.58µM*,-0.4%
CCOc1cccc(C(=O)Nc2ccc(-c3nc4cc(C)cc(C)c4o3)cc2)c1,-11.6%,x
SMILES,Sm TGR block,SARS PLpro yeast
Cc1cc(Br)ccc1NC(=O)c1coc(=O)c2ccccc12,-1.5%,x
O=C1CCC/C(=N/Nc2ccc(Cl)cc2)C1,12.6µM*,-0.7%
Cc1cc(Cl)ccc1OCC(=O)Nc1c(C(=O)c2ccccc2)oc2ccccc12,2.5%,x
COc1ccc(CCN2C(=O)CC(N3CCOCC3)C2=O)cc1 (centres undefined),-15.0%,-5.1%
Cc1ccc(-n2c(=O)c3sc4ccccc4c3n(CC(=O)NC3CCCC3)c2=O)cc1C,1.2%,x
CCOC(=O)CN1C(=O)S/C(=C/c2ccc(C)o2)C1=O,39.8µM*,-2.8%
CCc1ccc(NC(=O)Cn2cnc3sc(C)c(S(=O)(=O)N4CCN(c5ccccc5OC)CC4)c3c2=O)cc1,4.2%,x
O=C(NCc1ccccc1)C(=O)NCC(c1cccs1)S(=O)(=O)c1ccccc1 (centres undefined),1.9%,x
CCOC(=O)c1nnn(CC(=O)Nc2cc(C)cc(C)c2)c1C(=O)OCC,-0.3%,x
COc1ccc(C2CC(=O)N(CC(=O)NCC3CCCO3)c3ccccc3S2)cc1 (centres undefined),-10.0%,0.0%
COc1ccc(N=C2S/C(=C\c3ccc(N4CCOCC4)o3)C(=O)N2CCc2c[nH]c3ccccc23)cc1,12.6µM*,-16.6%
CCOC(=O)c1c(NC(=O)CCCOc2ccc(C)cc2)sc2c1CCC(C)C2 (centres undefined),8.5%,x
CCN(Cc1ccccc1)C(=O)Cn1c(=O)n(-c2ccc(Cl)cc2)c(=O)c2c(C)c(C(=O)N(C)C)sc21,-0.5%,x
CCN(CC)S(=O)(=O)c1ccc2c(c1)N(CC(=O)Nc1ccc(F)cc1F)C(=O)C1CCCN21 (centres undefined),-3.3%,x
